Drawing on ChEMBL document CHEMBL5606458, “ASAP - ZIKV NS2B-NS3 protease fluorescence single point” (2024), this text covers inhibition for 23 compounds.

A word on the inhibition: it is the drop in the measured response relative to a control, in per cent.

In all, about 2,700 compounds went through this assay and about 160 (5.9%) showed an effect of 50% or more. This excerpt belongs to a sample that is enriched for strong results.

The test addresses Nonstructural protein 3 (Zika virus) (UniProt A0A024AXB9).
Setting [1] is: PRVABC59, Concentration 50.0 uM, Number of replicates 1.0.

Chain of Nonstructural protein 3 (Zika virus) (A0A024AXB9 as listed by the source): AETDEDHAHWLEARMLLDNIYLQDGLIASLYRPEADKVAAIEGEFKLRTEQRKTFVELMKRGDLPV

Consider `OCCOc1cc(COc2cccnc2F)nc(N2CCNCC2)n1`, for which the inhibition by setting is: (PRVABC59, Concentration 49.5 uM, Number of replicates 2.0, Standard deviation 1.0649598246775087 %) 10.8%; (PRVABC59, Concentration 99.01 uM, Number of replicates 2.0, Standard deviation 1.1158273619074888 %) 21.6%; (PRVABC59, Concentration 198.0 uM, Number of replicates 2.0, Standard deviation 0.21003831379185828 %) 36.7%.
Regarding `NC(=O)c1cn(C[C@H]2CCCN2c2ccnc3ccccc23)nn1`, the inhibition was 13.6% (PRVABC59, Concentration 49.5 uM, Number of replicates 2.0, Standard deviation 1.7032876695413104 %); 21.5% (PRVABC59, Concentration 99.01 uM, Number of replicates 2.0, Standard deviation 1.9821170579482856 %); 35.6% (PRVABC59, Concentration 198.0 uM, Number of replicates 2.0, Standard deviation 3.129764278957135 %).
`CS(=O)(=O)c1ccc(N2CCN(C(=O)C3CCN(c4ccc(C=O)cc4)CC3)CC2)c([N+](=O)[O-])c1`: the inhibition under setting [1] was determined as 38.3%.
For the compound `O=Cc1ccc(N2CCC(C(=O)N3CCN(c4ccc([N+](=O)[O-])cc4C(F)(F)F)CC3)CC2)cc1`, under setting [1], the inhibition came to 51.4%.
On to `O=Cc1ccc(N2CCC(C(=O)N3CCC(CCN4CCCC4)CC3)CC2)cc1`, for which the inhibition under setting [1] was 40.2%.
Consider `Fc1ncccc1OCc1cc(Cl)nc(N2CCNCC2)n1`, for which the inhibition stood at 15.1% (PRVABC59, Concentration 49.5 uM, Number of replicates 2.0, Standard deviation 1.0140201320428779 %); 28.4% (PRVABC59, Concentration 99.01 uM, Number of replicates 2.0, Standard deviation 1.7990689115932277 %); 49% (PRVABC59, Concentration 198.0 uM, Number of replicates 2.0, Standard deviation 0.8686404786633404 %).
As to `COc1ccc(S(=O)(=O)n2nc(OC(=O)c3cccc(-c4ccccc4Cl)c3)cc2N)cc1`, the inhibition came to 94.1% (PRVABC59, Concentration 49.5 uM, Number of replicates 2.0, Standard deviation 0.015159378472398365 %); 94.1% (PRVABC59, Concentration 99.01 uM, Number of replicates 2.0, Standard deviation 0.0016885713387404585 %); 93.9% (PRVABC59, Concentration 198.0 uM, Number of replicates 2.0, Standard deviation 0.07411371581986076 %).
For the compound `c1ccc2oc(C3CCN(Cc4c[nH]c5ccccc45)CC3)nc2c1`, the inhibition worked out at 37.2% (PRVABC59, Concentration 49.5 uM, Number of replicates 2.0, Standard deviation 0.07645236015003325 %); 54.7% (PRVABC59, Concentration 99.01 uM, Number of replicates 2.0, Standard deviation 0.17318915555138958 %); 70.9% (PRVABC59, Concentration 198.0 uM, Number of replicates 2.0, Standard deviation 0.13417938126885842 %).
In the case of `c1ccc2sc(C3CCN(Cc4c[nH]c5ccccc45)CC3)nc2c1`, the inhibition was found to be 83.5% (PRVABC59, Concentration 49.5 uM, Number of replicates 2.0, Standard deviation 0.0213310257935456 %); 89.1% (PRVABC59, Concentration 99.01 uM, Number of replicates 2.0, Standard deviation 0.10666052376433739 %); 90.7% (PRVABC59, Concentration 198.0 uM, Number of replicates 2.0, Standard deviation 0.03774199707932348 %).
Turning to `Cc1nc(C2CCN(Cc3c[nH]c4ccccc34)CC2)sc1C(=O)O`, the inhibition was determined as 29.1% (PRVABC59, Concentration 49.5 uM, Number of replicates 2.0, Standard deviation 1.7503606417061577 %); 49% (PRVABC59, Concentration 99.01 uM, Number of replicates 2.0, Standard deviation 0.7623791698480982 %); 66.9% (PRVABC59, Concentration 198.0 uM, Number of replicates 2.0, Standard deviation 0.018153490590612276 %).
For `c1ccc(-c2csc(C3CCN(Cc4c[nH]c5ccccc45)CC3)n2)cc1`, the inhibition came to 64.4% (PRVABC59, Concentration 49.5 uM, Number of replicates 2.0, Standard deviation 0.9101885047505917 %); 66.1% (PRVABC59, Concentration 99.01 uM, Number of replicates 2.0, Standard deviation 0.676804208631579 %); 66.1% (PRVABC59, Concentration 198.0 uM, Number of replicates 2.0, Standard deviation 0.5886424424408551 %).
Take `COC(=O)c1csc2cc(C(=O)N3CCCc4cc(CCN)ccc43)[nH]c12`: the inhibition is, setting by setting: (PRVABC59, Concentration 49.5 uM, Number of replicates 2.0, Standard deviation 0.9658024514724747 %) 6.59%; (PRVABC59, Concentration 99.01 uM, Number of replicates 2.0, Standard deviation 0.02626726469114151 %) 17.1%; (PRVABC59, Concentration 198.0 uM, Number of replicates 2.0, Standard deviation 0.028287616021359725 %) 35.6%.
For the compound `c1ccc2c([C@H]3CCN(C[C@H]4CCOC4)C3)c[nH]c2c1`, the inhibition is, setting by setting: (PRVABC59, Concentration 49.5 uM, Number of replicates 2.0, Standard deviation 3.5400839111105795 %) 4.89%; (PRVABC59, Concentration 99.01 uM, Number of replicates 2.0, Standard deviation 2.681337995191051 %) 11.3%; (PRVABC59, Concentration 198.0 uM, Number of replicates 2.0, Standard deviation 1.591884445207739 %) 20.9%.
In the case of `CS(=O)(=O)c1ccc(N2CCNCC2)cc1NC(=O)c1cccc2ncccc12`, the inhibition turned out to be 11.9% (PRVABC59, Concentration 49.5 uM, Number of replicates 2.0, Standard deviation 1.82855821855933 %); 19.4% (PRVABC59, Concentration 99.01 uM, Number of replicates 2.0, Standard deviation 4.882597086209548 %); 12.5% (PRVABC59, Concentration 198.0 uM, Number of replicates 2.0, Standard deviation 6.745947359627227 %).
With `CCn1ccnc(N2CC[C@@H](CC(N)=O)C2)c1=O`, the inhibition is, setting by setting: (PRVABC59, Concentration 49.5 uM, Number of replicates 2.0, Standard deviation 2.578637589312797 %) 7.29%; (PRVABC59, Concentration 99.01 uM, Number of replicates 2.0, Standard deviation 2.4095461189610305 %) 15.8%; (PRVABC59, Concentration 198.0 uM, Number of replicates 2.0, Standard deviation 1.1815224976183896 %) 30.8%.
Consider `Cc1cnccc1NC(=O)c1cccn(C[C@@H]2CCNC2)c1=O`, for which the inhibition is, setting by setting: (PRVABC59, Concentration 49.5 uM, Number of replicates 2.0, Standard deviation 1.3483593644559142 %) 2.86%; (PRVABC59, Concentration 99.01 uM, Number of replicates 2.0, Standard deviation 1.4355155911348652 %) 4.88%; (PRVABC59, Concentration 198.0 uM, Number of replicates 2.0, Standard deviation 0.7536456684870648 %) 8.2%.
Turning to `Cc1cc(NS(=O)(=O)c2ccc(Oc3ccccc3Cl)cc2)c(C(=O)NCC(F)(F)F)cc1F`, the inhibition was 38% (PRVABC59, Concentration 49.5 uM, Number of replicates 2.0, Standard deviation 1.109661109382951 %); 43.1% (PRVABC59, Concentration 99.01 uM, Number of replicates 2.0, Standard deviation 0.5262974754243883 %); 32.6% (PRVABC59, Concentration 198.0 uM, Number of replicates 2.0, Standard deviation 0.754567504357695 %).
As to `CNC(=O)c1cc(Cl)ccc1NS(=O)(=O)c1cccc(Oc2ccccc2)c1`, the inhibition was determined as 9.77% (PRVABC59, Concentration 49.5 uM, Number of replicates 2.0, Standard deviation 3.0665234385287206 %); 15.8% (PRVABC59, Concentration 99.01 uM, Number of replicates 2.0, Standard deviation 2.7531252049731103 %); 28.1% (PRVABC59, Concentration 198.0 uM, Number of replicates 2.0, Standard deviation 3.162284112918565 %).
`CNC(=O)c1cc(C#N)ccc1NS(=O)(=O)c1ccc(Oc2ccccc2Cl)cc1`: the inhibition reads like this: (PRVABC59, Concentration 49.5 uM, Number of replicates 2.0, Standard deviation 1.5671297466159566 %) 15.1%; (PRVABC59, Concentration 99.01 uM, Number of replicates 2.0, Standard deviation 1.4439402403900108 %) 25.1%; (PRVABC59, Concentration 198.0 uM, Number of replicates 2.0, Standard deviation 0.43015410765006534 %) 58.3%.
For the compound `CNC(=O)c1cc(Cl)ccc1NS(=O)(=O)c1ccc(Oc2ccccc2Cl)cc1`, the inhibition (PRVABC59, Concentration 49.5 uM, Number of replicates 2.0, Standard deviation 4.182044982903414 %) was 16.8%; the inhibition (PRVABC59, Concentration 99.01 uM, Number of replicates 2.0, Standard deviation 0.7456984587318506 %) came out at 44.5%; the inhibition (PRVABC59, Concentration 198.0 uM, Number of replicates 2.0, Standard deviation 0.5270959053225787 %) was found to be 31.5%.
Take `O=S(=O)(Nc1ccc(Cl)cc1)c1ccc(Oc2ccccc2Cl)cc1`: the inhibition runs as follows: (PRVABC59, Concentration 49.5 uM, Number of replicates 2.0, Standard deviation 0.5562375850821631 %) 7.5%; (PRVABC59, Concentration 99.01 uM, Number of replicates 2.0, Standard deviation 0.1909474772903637 %) 13.8%; (PRVABC59, Concentration 198.0 uM, Number of replicates 2.0, Standard deviation 0.9464347944699606 %) 26.1%.
Consider `NC(=O)c1ccccc1NS(=O)(=O)c1ccc(Oc2ccccc2Cl)cc1`, for which the inhibition reads like this: (PRVABC59, Concentration 49.5 uM, Number of replicates 2.0, Standard deviation 0.8239548725855442 %) -1.32%; (PRVABC59, Concentration 99.01 uM, Number of replicates 2.0, Standard deviation 0.884539787208196 %) 2%; (PRVABC59, Concentration 198.0 uM, Number of replicates 2.0, Standard deviation 0.6321029239261367 %) 31.5%.
Turning to `CCc1ccc(NS(=O)(=O)c2ccc(Oc3ccccc3Cl)cc2)c(C(=O)NC)c1`, the inhibition was determined as 14.3% (PRVABC59, Concentration 49.5 uM, Number of replicates 2.0, Standard deviation 1.2139175769082269 %); 19.5% (PRVABC59, Concentration 99.01 uM, Number of replicates 2.0, Standard deviation 1.880844587297581 %); 28.9% (PRVABC59, Concentration 198.0 uM, Number of replicates 2.0, Standard deviation 1.9898788215700518 %).
